Data on 34 compounds can be found in ChEMBL document CHEMBL2218924, “A broad activity screen in support of a chemogenomic map for kinase signalling research and drug discovery” (Biochem J, 2013).

Assay [1] has as its target Mitogen-activated protein kinase 14 (Homo sapiens) (UniProt Q16539). The settings on record: at 1 µM.
For assay [2] the target is unchanged. The settings on record: at 10 µM.
Assay [3] has as its target Mitogen-activated protein kinase 11 (Homo sapiens) (UniProt Q15759). The settings on record: at 1 µM.
Assay [4] has the same target. The following applies: at 10 µM.
Assay [5] has as its target T1, Mitogen-activated protein kinase 12 (Homo sapiens) (UniProt P53778).
T1 sequence (whole entry): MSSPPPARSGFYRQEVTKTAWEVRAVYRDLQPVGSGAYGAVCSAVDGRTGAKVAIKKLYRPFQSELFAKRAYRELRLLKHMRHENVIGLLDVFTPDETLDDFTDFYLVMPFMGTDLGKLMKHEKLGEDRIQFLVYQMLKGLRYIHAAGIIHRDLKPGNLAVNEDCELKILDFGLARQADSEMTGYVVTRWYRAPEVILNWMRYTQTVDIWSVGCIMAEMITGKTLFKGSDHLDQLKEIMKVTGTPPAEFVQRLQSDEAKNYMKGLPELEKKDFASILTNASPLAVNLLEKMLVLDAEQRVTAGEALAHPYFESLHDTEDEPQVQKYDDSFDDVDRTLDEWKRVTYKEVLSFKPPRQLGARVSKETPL
The settings on record: at 10 µM.

In assay [6] the target is T2, Mitogen-activated protein kinase 13 (Homo sapiens) (UniProt O15264).
T2 sequence (whole entry): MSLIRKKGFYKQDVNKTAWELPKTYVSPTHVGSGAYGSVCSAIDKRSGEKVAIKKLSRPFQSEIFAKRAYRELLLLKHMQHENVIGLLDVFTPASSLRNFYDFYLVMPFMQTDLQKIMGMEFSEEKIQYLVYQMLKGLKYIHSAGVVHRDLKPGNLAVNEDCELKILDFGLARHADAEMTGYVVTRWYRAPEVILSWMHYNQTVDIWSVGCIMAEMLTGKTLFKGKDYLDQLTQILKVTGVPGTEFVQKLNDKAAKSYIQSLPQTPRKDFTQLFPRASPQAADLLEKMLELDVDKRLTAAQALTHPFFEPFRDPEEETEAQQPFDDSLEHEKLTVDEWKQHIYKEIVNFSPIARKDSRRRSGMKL
The settings on record: at 10 µM.

Assay [7] concerns the target T3, Serine/threonine-protein kinase Sgk1 (Homo sapiens) (UniProt O00141).
T3 sequence (whole entry): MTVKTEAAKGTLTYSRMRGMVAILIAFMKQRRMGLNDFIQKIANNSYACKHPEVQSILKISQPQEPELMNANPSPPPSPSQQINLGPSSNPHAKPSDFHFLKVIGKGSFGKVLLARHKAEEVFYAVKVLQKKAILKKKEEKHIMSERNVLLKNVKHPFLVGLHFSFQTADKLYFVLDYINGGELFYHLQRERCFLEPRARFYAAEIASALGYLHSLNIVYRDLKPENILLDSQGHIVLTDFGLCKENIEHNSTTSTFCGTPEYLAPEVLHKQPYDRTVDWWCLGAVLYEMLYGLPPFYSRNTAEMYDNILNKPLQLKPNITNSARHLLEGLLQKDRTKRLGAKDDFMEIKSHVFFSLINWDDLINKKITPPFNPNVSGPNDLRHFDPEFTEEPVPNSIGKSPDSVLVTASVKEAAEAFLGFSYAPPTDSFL
The settings on record: at 1 µM.

The target of assay [8] is T3, Serine/threonine-protein kinase Sgk1 (Homo sapiens). The following applies: at 10 µM.
Assay [9] has as its target T4, Serine/threonine-protein kinase Sgk2 (Homo sapiens) (UniProt Q9HBY8).
T4 sequence (whole entry): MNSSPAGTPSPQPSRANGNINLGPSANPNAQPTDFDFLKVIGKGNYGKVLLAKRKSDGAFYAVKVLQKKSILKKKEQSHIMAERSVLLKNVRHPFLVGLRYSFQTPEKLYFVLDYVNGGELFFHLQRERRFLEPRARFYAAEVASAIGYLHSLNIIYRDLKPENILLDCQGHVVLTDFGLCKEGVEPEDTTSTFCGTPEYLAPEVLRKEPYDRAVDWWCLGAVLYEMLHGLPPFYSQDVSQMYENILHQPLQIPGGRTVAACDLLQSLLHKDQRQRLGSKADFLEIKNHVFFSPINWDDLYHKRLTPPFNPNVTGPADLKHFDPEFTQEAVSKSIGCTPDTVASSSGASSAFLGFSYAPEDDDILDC
The following applies: at 1 µM.

In assay [10] the target is T4, Serine/threonine-protein kinase Sgk2 (Homo sapiens). The following applies: at 10 µM.
Assay [11] concerns the target T5, Serine/threonine-protein kinase Sgk3 (Homo sapiens) (UniProt Q96BR1).
T5 sequence (whole entry): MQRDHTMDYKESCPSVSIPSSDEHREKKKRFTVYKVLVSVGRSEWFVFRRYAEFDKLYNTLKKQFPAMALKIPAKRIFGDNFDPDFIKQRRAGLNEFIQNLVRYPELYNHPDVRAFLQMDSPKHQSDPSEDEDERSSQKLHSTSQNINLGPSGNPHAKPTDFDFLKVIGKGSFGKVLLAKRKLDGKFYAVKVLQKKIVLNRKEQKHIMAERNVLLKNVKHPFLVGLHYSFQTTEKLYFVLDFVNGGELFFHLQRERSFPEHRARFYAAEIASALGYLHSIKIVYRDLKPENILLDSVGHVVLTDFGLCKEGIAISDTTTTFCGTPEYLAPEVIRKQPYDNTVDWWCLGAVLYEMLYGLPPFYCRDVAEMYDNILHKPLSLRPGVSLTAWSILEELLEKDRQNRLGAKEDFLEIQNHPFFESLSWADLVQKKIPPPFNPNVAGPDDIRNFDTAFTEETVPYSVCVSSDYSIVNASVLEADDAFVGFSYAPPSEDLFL
The following applies: at 10 µM.

Assay [12] has as its target Serine/threonine-protein kinase SIK1 (Homo sapiens) (UniProt P57059). The following applies: at 1 µM.
The target is the same in assay [13]. The following applies: at 10 µM.
Assay [14] addresses SRSF protein kinase 1 (Homo sapiens) (UniProt Q96SB4). The following applies: at 10 µM.
Assay [15] addresses SRSF protein kinase 2 (Homo sapiens) (UniProt P78362). The settings on record: at 1 µM.
The target is the same in assay [16]. The following applies: at 10 µM.
For assay [17], the target named is T1, Mitogen-activated protein kinase 12 (Homo sapiens). The following applies: at 1 µM.
For assay [18], the target named is T5, Serine/threonine-protein kinase Sgk3 (Homo sapiens). The settings on record: at 1 µM.
In assay [19] the target is T2, Mitogen-activated protein kinase 13 (Homo sapiens). The following applies: at 1 µM.
Assay [20] deals with SRSF protein kinase 1 (Homo sapiens) (UniProt Q96SB4). The settings on record: at 1 µM.
Sequence of SRSF protein kinase 1 (Homo sapiens) (Q96SB4 whole entry): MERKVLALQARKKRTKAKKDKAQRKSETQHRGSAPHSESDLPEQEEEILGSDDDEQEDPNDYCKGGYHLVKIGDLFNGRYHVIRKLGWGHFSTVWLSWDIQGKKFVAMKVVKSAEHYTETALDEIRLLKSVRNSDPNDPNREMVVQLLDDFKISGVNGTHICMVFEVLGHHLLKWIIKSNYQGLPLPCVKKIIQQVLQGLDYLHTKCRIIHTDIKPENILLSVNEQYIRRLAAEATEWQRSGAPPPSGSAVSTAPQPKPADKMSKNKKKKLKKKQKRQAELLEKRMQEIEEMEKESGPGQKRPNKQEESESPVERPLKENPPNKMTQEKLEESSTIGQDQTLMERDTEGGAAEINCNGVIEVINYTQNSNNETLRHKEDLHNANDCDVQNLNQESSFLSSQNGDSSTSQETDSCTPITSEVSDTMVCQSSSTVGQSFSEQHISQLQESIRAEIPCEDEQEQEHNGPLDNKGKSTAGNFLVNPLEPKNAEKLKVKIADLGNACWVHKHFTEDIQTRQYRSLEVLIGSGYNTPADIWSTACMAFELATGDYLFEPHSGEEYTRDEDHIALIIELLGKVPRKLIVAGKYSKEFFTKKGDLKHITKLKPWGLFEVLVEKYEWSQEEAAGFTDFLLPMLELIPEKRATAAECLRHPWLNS

The structures appear in SMILES notation.

Sequence of Mitogen-activated protein kinase 11 (Homo sapiens) (Q15759 whole entry): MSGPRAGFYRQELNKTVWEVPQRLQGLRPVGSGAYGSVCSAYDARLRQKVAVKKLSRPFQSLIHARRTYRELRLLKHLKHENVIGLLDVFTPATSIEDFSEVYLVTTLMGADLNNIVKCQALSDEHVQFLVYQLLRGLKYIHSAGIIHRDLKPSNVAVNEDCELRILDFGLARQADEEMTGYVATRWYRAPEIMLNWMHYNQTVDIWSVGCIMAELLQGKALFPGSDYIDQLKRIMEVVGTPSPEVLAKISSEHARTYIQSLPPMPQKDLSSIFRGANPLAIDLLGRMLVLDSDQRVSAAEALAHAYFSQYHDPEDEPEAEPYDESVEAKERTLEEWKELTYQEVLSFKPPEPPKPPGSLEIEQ
Sequence of SRSF protein kinase 2 (Homo sapiens) (P78362 whole entry, looked up): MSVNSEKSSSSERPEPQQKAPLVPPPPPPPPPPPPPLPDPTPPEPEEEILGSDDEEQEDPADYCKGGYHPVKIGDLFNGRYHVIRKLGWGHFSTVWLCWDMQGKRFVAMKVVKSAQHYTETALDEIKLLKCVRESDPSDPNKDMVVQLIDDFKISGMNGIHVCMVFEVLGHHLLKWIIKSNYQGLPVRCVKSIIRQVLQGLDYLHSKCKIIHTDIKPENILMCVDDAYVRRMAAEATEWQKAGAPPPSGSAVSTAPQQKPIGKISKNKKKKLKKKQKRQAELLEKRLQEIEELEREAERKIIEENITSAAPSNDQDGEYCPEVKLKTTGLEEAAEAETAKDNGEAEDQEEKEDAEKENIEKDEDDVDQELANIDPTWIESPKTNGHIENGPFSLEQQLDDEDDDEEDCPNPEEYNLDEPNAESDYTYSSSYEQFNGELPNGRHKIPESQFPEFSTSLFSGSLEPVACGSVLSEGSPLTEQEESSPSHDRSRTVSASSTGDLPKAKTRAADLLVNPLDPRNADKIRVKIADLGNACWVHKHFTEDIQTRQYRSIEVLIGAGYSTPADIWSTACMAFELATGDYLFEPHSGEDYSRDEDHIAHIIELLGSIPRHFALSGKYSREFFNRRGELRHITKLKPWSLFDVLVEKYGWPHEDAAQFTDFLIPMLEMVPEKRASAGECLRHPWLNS
Sequence of Serine/threonine-protein kinase SIK1 (Homo sapiens) (P57059 whole entry): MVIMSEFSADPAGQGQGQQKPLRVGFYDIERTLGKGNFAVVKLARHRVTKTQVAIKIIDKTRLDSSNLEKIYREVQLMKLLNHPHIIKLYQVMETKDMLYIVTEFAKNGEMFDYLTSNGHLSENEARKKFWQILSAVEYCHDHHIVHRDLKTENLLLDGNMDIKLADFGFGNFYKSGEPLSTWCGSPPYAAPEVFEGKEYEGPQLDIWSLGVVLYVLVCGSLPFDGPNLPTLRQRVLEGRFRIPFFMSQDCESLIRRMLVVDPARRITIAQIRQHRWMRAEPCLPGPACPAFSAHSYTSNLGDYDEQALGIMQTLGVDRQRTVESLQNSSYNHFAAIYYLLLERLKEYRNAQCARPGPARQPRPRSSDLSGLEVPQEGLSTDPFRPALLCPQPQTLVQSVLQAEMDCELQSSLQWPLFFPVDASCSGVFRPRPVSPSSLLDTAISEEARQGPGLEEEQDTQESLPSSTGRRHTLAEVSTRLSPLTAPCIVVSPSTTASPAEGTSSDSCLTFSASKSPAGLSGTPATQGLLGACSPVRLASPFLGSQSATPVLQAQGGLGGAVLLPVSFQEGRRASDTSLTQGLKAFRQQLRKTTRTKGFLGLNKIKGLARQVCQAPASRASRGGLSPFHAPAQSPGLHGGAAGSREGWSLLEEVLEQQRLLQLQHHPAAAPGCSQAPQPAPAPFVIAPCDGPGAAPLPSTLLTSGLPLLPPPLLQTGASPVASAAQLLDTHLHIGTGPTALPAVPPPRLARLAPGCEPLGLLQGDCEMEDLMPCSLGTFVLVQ
Sequence of Mitogen-activated protein kinase 14 (Homo sapiens) (Q16539 whole entry): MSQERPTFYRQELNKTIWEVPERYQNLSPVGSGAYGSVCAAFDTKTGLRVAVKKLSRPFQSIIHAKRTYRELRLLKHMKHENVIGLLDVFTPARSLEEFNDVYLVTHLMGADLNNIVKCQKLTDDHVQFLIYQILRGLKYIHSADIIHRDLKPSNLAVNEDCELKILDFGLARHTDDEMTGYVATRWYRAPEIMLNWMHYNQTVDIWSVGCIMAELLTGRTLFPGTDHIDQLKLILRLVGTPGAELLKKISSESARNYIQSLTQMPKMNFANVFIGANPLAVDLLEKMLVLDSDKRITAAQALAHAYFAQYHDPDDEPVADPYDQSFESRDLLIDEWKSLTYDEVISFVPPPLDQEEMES

For `CCn1cnc2c(Nc3cccc(Cl)c3)nc(N[C@@H]3CCCC[C@@H]3N)nc21`, the residual activity in [1] stood at 90%; in [2], 61%; in assay [3], 94%; in assay [4], 76%; in assay [5] it was 94%; in assay [6] it was 81%. The residual activity in [7] was determined as 91%; in assay [8] it was 90%; in assay [9], 97%; in [10], 65%; in assay [11] it was 59%; in assay [12] it was 20%. Also, the residual activity in assay [13] is 0%; in assay [14], 39%; in assay [15], 69%; in assay [16], 32%.
On to `COc1cc2c(cc1OC)-c1n[nH]c(Nc3cccc(F)c3)c1C2`, for which, in [17], the residual activity came to 100%.
Regarding `CCc1nc(-c2ccc(OC)cc2)[nH]c1-c1ccncc1`, the residual activity in [3] came out at 56%; in [4], 72%; in assay [17], 108%; in [5], 104%; in [18] it was 115%; in [11] it was 79%. The residual activity in assay [12] turned out to be 139%; in assay [15], 102%; in [16] it was 74%.
With `CC(C)(C)c1cc(C=C(C#N)C#N)cc(Br)c1O`, the residual activity in [1] worked out at 107%; in assay [2], 112%; in [3], 110%; in assay [4], 101%; in [17], 107%; in assay [5], 110%. Moreover, the residual activity in [19] was 101%; in assay [9], 98%; in assay [10] it was 70%; in assay [12], 103%; in assay [13] it was 139%; in assay [20], 114%. Moreover, the residual activity in [15] was 105%; in [16], 81%.
As for `COc1cc2nccc(Oc3ccc(NC(=O)Nc4cc(C)on4)c(Cl)c3)c2cc1OC`, the residual activity in assay [1] came to 23%; in assay [2] it was 5%; in [4], 5%.
With `CC(C)n1cnc2/c(=N/c3cccc(Cl)c3)nc(NCCO)[nH]c21`, the residual activity in [17] is 96%; in assay [5] it was 99%; in assay [18] it was 107%.
As to `Cn1c2ccccc2c2c3c(c4c5ccccc5n(CCC#N)c4c21)CNC3=O`, the residual activity in assay [17] and in assay [5] was 61% throughout.
Turning to `C[C@@H](N)[C@H]1CC[C@H](C(=O)Nc2ccncc2)CC1`, the residual activity came to 111% in assay [17], 111% in assay [5] and 101% in assay [18].
Consider `Oc1n[nH]c2nnc(-c3c(-c4ccccc4)nn4ccccc34)cc12`, for which the residual activity in assay [17] turned out to be 96%; in assay [5], 90%; in assay [18] it was 92%.
In the case of `O=C1Nc2ccc(Br)cc2/C1=C\c1cc2c([nH]1)CCCC2`, the residual activity in assay [17] came out at 115%; in [5], 102%.
In the case of `NC(=O)Nc1sc(-c2ccc(F)cc2)cc1C(N)=O`, the residual activity in [17] was 90%; in [5], 82%; in assay [18] it was 93%.
The corresponding values for `COc1cc2nccc(Oc3ccc(NC(=S)NC(=O)c4ccccc4C)cc3)c2cc1OC` are 99%, 94% and 97%.
As for `Cc1nc(-c2ccccc2)c(-c2ccncc2)o1`, the results for the residual activity in assay [17], in [5] and in assay [18] were 106%, 103% and 108%, respectively.
Taken in the same sequence, the figures for `NCCNc1ncc(C(N)=O)c(Nc2cccc(C(F)(F)F)c2)n1` were 103%, 106% and 82%.
As for `NC(=O)c1ccc2[nH]c(-c3ccc(Oc4ccc(Cl)cc4)cc3)nc2c1`, the residual activity in assay [17] came to 93%; in assay [5], 92%; in [18] it was 107%.
The corresponding values for `O=C1NC(=O)c2c1c1c3ccccc3[nH]c1n1cncc21` are 95%, 87% and 87%.
As for `CCOc1cc2ncnc(Nc3cccc(Br)c3)c2cc1OCC`, the residual activity is 103% in assay [17], 98% in assay [5] and 108% in assay [18].
For the compound `CC[n+]1c(/C=C/N(C)c2ccccc2)n(-c2ccccc2)c2ccc(-c3nc4ccccc4s3)cc21`, the values for the residual activity in [17], in assay [5] and in assay [18] were 111%, 94% and 99%, respectively.
Taken in the same sequence, the figures for `CCCCc1c(-c2ccc(OC)cc2)[nH]c2nccnc12` were 103%, 112% and 100%.
As for `O=C1NC(=O)c2cc(Nc3ccc(F)cc3)c(Nc3ccc(F)cc3)cc21`, the results for the residual activity in [17], in [5] and in assay [18] were 99%, 82% and 96%, respectively.
Taken in the same sequence, the figures for `COc1ccc(C(=O)Nc2sc3c(c2C(N)=O)CCCC3)cc1OC` were 95%, 83% and 74%.
With `Cc1cc2ncc(-c3ccccc3)nc2cc1C`, the residual activity in assay [17] is 100%; in assay [5] it was 100%; in [18], 108%.
For the compound `O=C1NC(=O)c2c1c1c3ccccc3[nH]c1c1[nH]c3cc(Br)ccc3c21`, the residual activity stood at 96% in assay [17], 88% in assay [5] and 96% in [18].
`O=c1cc(N2CCNCC2)oc2c(-c3ccccc3)cccc12`: the residual activity in assay [17] is 92%; in [5] it was 105%.
In the case of `CC#CC(=O)Nc1cc2c(Nc3ccc(F)c(Cl)c3)ncnc2cn1`, the residual activity was 103% in assay [17], 95% in assay [5] and 102% in assay [18].
Turning to `C[S+]([O-])c1ccc(-c2nc(-c3ccc(F)cc3)c(-c3ccncc3)[nH]2)cc1` (centres undefined), the residual activity in [17] is 114%; in assay [5] it was 86%; in [19] it was 111%; in assay [7], 96%; in assay [8], 124%; in [9] it was 114%. Moreover, the residual activity in assay [10] turned out to be 81%; in assay [18] it was 120%; in [11], 101%; in assay [12], 132%; in assay [13], 93%; in assay [20], 112%. For the same compound, the residual activity in assay [14] was determined as 109%; in assay [15], 112%.
With `O=C(O)/C=C/c1cc(Br)c(Br)c(Br)c1Br`, the residual activity in [17] turned out to be 110%; in assay [5], 90%.
Taken in the same sequence, the figures for `O=C1NC(=O)C(c2c[nH]c3ccccc23)=C1c1c[nH]c2ccccc12` were 99% and 51%.
Take `O=[N+]([O-])c1ccc(-c2nc(-c3ccc(F)cc3)c(-c3ccncc3)[nH]2)cc1`: the residual activity was 101% in assay [17], 93% in assay [5] and 111% in assay [18].
As to `CCOC(=O)c1c(C)[nH]c(/C=C2\C(=O)Nc3ccccc32)c1C`, the figures for the residual activity in assay [17] and in [5] were 99% and 95%, respectively.
Taken in the same sequence, the figures for `COc1cc2ncnc(Nc3cccc(Cl)c3)c2cc1OC` were 116% and 103%.
As to `Cn1nc2c3c(cccc31)C(=O)c1ccccc1-2`, the residual activity in [17] came out at 99%; in assay [5] it was 96%; in assay [18], 79%.
Taken in the same sequence, the figures for `CNc1cc2c(Nc3cccc(Br)c3)ncnc2cn1` were 105%, 95% and 103%.
As to `O=C(c1ccccc1)c1ccc(N2CCOCC2)cc1O`, the residual activity in [17] was 100%; in [5] it was 100%; in assay [18] it was 97%.
